Results from PubChem BioAssay (NCI).
The panel holds about 83,000 compounds, 20% with a hit somewhere; the sample as a whole holds those more often.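 48-hour exposure, single concentration, 96-well plates; percent growth endpoint where 0 means no net growth. Active: below 10.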 Activity calls are given as the source filed them.

Assays:
Assay in all cases: NCI-60 one-dose screen, 48 h (100 = growth as untreated, 0 = no growth, -100 = all killed)
Conditions in all cases: 10 µM unless noted
HCT-15 colon = test system: HCT-15 colon
HT29 colon = test system: HT29 colon
SNB-75 CNS = test system: SNB-75 CNS
SNB-19 CNS = test system: SNB-19 CNS
U251 CNS = test system: U251 CNS
PC-3 prostate = test system: PC-3 prostate
SK-MEL-5 melanoma = test system: SK-MEL-5 melanoma
UACC-62 melanoma = test system: UACC-62 melanoma
LOX IMVI melanoma = test system: LOX IMVI melanoma
SK-MEL-28 melanoma = test system: SK-MEL-28 melanoma
SK-MEL-2 melanoma = test system: SK-MEL-2 melanoma
EKVX NSCLC = test system: EKVX NSCLC
SN12C renal = test system: SN12C renal
UO-31 renal = test system: UO-31 renal
TK-10 renal = test system: TK-10 renal
ACHN renal = test system: ACHN renal
CAKI-1 renal = test system: CAKI-1 renal
A498 renal = test system: A498 renal
CCRF-CEM leukemia = test system: CCRF-CEM leukemia
MOLT-4 leukemia = test system: MOLT-4 leukemia

Measured: growth

O=C1N/C(=N\c2nccs2)S/C1=C\c1ccc([N+](=O)[O-])cc1
active: SNB-19 CNS 9.41% | U251 CNS 7.89% | SK-MEL-5 melanoma -8.09% | UACC-62 melanoma 2.3% | SK-MEL-28 melanoma 6.49% | CCRF-CEM leukemia -0.568%
inactive: HCT-15 colon 16% | HT29 colon 17.2% | SNB-75 CNS 34.1% | PC-3 prostate 17.6% | LOX IMVI melanoma 12.5% | SK-MEL-2 melanoma 16.8% | EKVX NSCLC 14.3% | SN12C renal 11.9% | UO-31 renal 12.6% | TK-10 renal 31.9% | ACHN renal 11.3% | CAKI-1 renal 18.8% | A498 renal 33.8% | MOLT-4 leukemia 11.9%

O=CNc1ccc(-n2cnc3cc(-c4ccc(O)cc4)ccc32)cc1
inactive: HCT-15 colon 74% | HT29 colon 111% | SNB-75 CNS 59.3% | SNB-19 CNS 88.5% | U251 CNS 84.6% | PC-3 prostate 88.1% | SK-MEL-5 melanoma 79.4% | UACC-62 melanoma 99.2% | LOX IMVI melanoma 93.7% | SK-MEL-28 melanoma 92.9% | SK-MEL-2 melanoma 115% | EKVX NSCLC 106% | SN12C renal 71.7% | UO-31 renal 61% | TK-10 renal 108% | ACHN renal 65.4% | CAKI-1 renal 87.3% | A498 renal 135% | CCRF-CEM leukemia 76.4% | MOLT-4 leukemia 77.3%

Cc1ccc(C2CC(c3ccc(NC(=O)Nc4ccccc4)cc3)=NN2c2ccc(S(C)(=O)=O)cc2)cc1 (stereo not given)
active: HCT-15 colon -84.4% | HT29 colon -55.7% | SNB-19 CNS 4.8% | U251 CNS -63.5% | PC-3 prostate 1.02% | SK-MEL-5 melanoma -99.9% | UACC-62 melanoma -80.3% | LOX IMVI melanoma -100% | SK-MEL-28 melanoma -89.4% | SK-MEL-2 melanoma -13.7% | EKVX NSCLC -2.75% | SN12C renal -94% | UO-31 renal 3.37% | ACHN renal -44.4% | CAKI-1 renal 5.74% | A498 renal -16.3% | CCRF-CEM leukemia 9.5%
inactive: SNB-75 CNS 56.9% | TK-10 renal 21.7% | MOLT-4 leukemia 20.3%

CN1C(=O)C(O)(CC(=O)c2cc3ccccc3oc2=O)c2ccccc21 (stereo not given)
inactive: HCT-15 colon 94.7% | HT29 colon 104% | SNB-75 CNS 107% | SNB-19 CNS 93.3% | U251 CNS 97.2% | PC-3 prostate 92.4% | SK-MEL-5 melanoma 100% | UACC-62 melanoma 86.8% | LOX IMVI melanoma 87.9% | SK-MEL-28 melanoma 107% | SK-MEL-2 melanoma 111% | EKVX NSCLC 90.1% | SN12C renal 88.8% | UO-31 renal 57.3% | TK-10 renal 116% | ACHN renal 98.1% | CAKI-1 renal 86.1% | A498 renal 162% | CCRF-CEM leukemia 92% | MOLT-4 leukemia 83.4%

COc1cc(CNC(=O)C[C@H](C)CCC=C(C)C)ccc1OCc1cn(-c2ccc(Cl)cc2Cl)nn1
active: SNB-75 CNS 7.99%
inactive: HCT-15 colon 79.6% | HT29 colon 82.3% | SNB-19 CNS 50% | U251 CNS 54.4% | PC-3 prostate 85% | SK-MEL-5 melanoma 60.4% | UACC-62 melanoma 65.6% | LOX IMVI melanoma 80.7% | SK-MEL-28 melanoma 96.3% | SK-MEL-2 melanoma 71.7% | EKVX NSCLC 81.1% | SN12C renal 64.8% | UO-31 renal 60.5% | TK-10 renal 68.7% | ACHN renal 61.1% | CAKI-1 renal 31.8% | A498 renal 59% | CCRF-CEM leukemia 116% | MOLT-4 leukemia 84%

COc1ccc(N=Nc2c(N)nn3c(-c4cc5ccccc5oc4=O)ccnc23)cc1
active: ACHN renal 3.84%
inactive: HCT-15 colon 64.9% | HT29 colon 50.7% | SNB-75 CNS 33.6% | SNB-19 CNS 19.8% | U251 CNS 28.5% | PC-3 prostate 70.7% | SK-MEL-5 melanoma 24% | UACC-62 melanoma 47.7% | LOX IMVI melanoma 57.2% | SK-MEL-28 melanoma 45.4% | SK-MEL-2 melanoma 39.3% | EKVX NSCLC 44.1% | SN12C renal 24.1% | UO-31 renal 40.7% | TK-10 renal 77.7% | CAKI-1 renal 53.8% | A498 renal 138% | CCRF-CEM leukemia 96.3% | MOLT-4 leukemia 104%

COc1cc(/C=C/C(=O)c2ccc(S(=O)(=O)NCCNc3nc(N(C)C)nc(N4CCOCC4)n3)cc2)cc(OC)c1OC
active: HCT-15 colon -100% | HT29 colon -100% | U251 CNS -100% | PC-3 prostate -76.5% | UACC-62 melanoma -21.7% | LOX IMVI melanoma -100% | SK-MEL-28 melanoma -100% | SN12C renal -22% | ACHN renal -100% | CCRF-CEM leukemia -27.9% | MOLT-4 leukemia -40.2%
inactive: SNB-75 CNS 20% | SNB-19 CNS 29.1% | SK-MEL-5 melanoma 18.8% | SK-MEL-2 melanoma 81.4% | EKVX NSCLC 36.3% | UO-31 renal 12.8% | TK-10 renal 13.5% | CAKI-1 renal 39.4% | A498 renal 51.9%

Cc1ccc(S(=O)(=O)N(CCn2ccnc2[N+](=O)[O-])CCn2ccnc2[N+](=O)[O-])cc1
inactive: HCT-15 colon 103% | HT29 colon 112% | SNB-75 CNS 96% | SNB-19 CNS 101% | U251 CNS 102% | PC-3 prostate 94.9% | SK-MEL-5 melanoma 99.3% | UACC-62 melanoma 94% | LOX IMVI melanoma 102% | SK-MEL-28 melanoma 106% | SK-MEL-2 melanoma 105% | EKVX NSCLC 95.5% | SN12C renal 105% | UO-31 renal 76.4% | TK-10 renal 98.4% | ACHN renal 101% | CAKI-1 renal 89.2% | A498 renal 112% | CCRF-CEM leukemia 100% | MOLT-4 leukemia 99.8%

COc1sc(/C=N/NC(=O)c2[nH]c3ccc(Br)cc3c2-c2ccccc2)cc1Br
inactive: SNB-75 CNS 57.1% | SNB-19 CNS 14.7% | PC-3 prostate 19.4% | UACC-62 melanoma 17% | SK-MEL-28 melanoma 18.2% | SK-MEL-2 melanoma 15.4% | EKVX NSCLC 13.5% | UO-31 renal 31.1% | TK-10 renal 64.6% | CAKI-1 renal 15.2% | A498 renal 134%
active: HCT-15 colon 7.77% | HT29 colon -26.9% | U251 CNS -11.2% | SK-MEL-5 melanoma -53.5% | LOX IMVI melanoma -23.4% | SN12C renal 5.93% | ACHN renal 7.58% | CCRF-CEM leukemia 6.23% | MOLT-4 leukemia -2.1%

COc1cc(CNC(=O)C[C@H](C)CCC=C(C)C)ccc1OCc1cn(-c2ccccc2F)nn1
inactive: HCT-15 colon 82.8% | HT29 colon 97.4% | SNB-75 CNS 10.6% | SNB-19 CNS 55.7% | U251 CNS 61.6% | PC-3 prostate 87.9% | SK-MEL-5 melanoma 70.8% | UACC-62 melanoma 69.5% | LOX IMVI melanoma 76.7% | SK-MEL-28 melanoma 94.9% | SK-MEL-2 melanoma 78.6% | EKVX NSCLC 78.3% | SN12C renal 76.1% | UO-31 renal 71.9% | TK-10 renal 95.8% | ACHN renal 65.3% | CAKI-1 renal 55.1% | A498 renal 103% | CCRF-CEM leukemia 97.3% | MOLT-4 leukemia 74.8%

COc1ccc(C(=O)c2c(N)c(C#N)cn2-c2ccc([N+](=O)[O-])cc2)cc1
inactive: HCT-15 colon 104% | HT29 colon 102% | SNB-75 CNS 92.2% | SNB-19 CNS 100% | U251 CNS 111% | PC-3 prostate 109% | SK-MEL-5 melanoma 102% | UACC-62 melanoma 93.1% | LOX IMVI melanoma 96.3% | SK-MEL-28 melanoma 112% | SK-MEL-2 melanoma 108% | EKVX NSCLC 93.6% | SN12C renal 101% | UO-31 renal 90.1% | TK-10 renal 117% | ACHN renal 106% | CAKI-1 renal 85.4% | A498 renal 126% | CCRF-CEM leukemia 112% | MOLT-4 leukemia 105%

Cc1cccc(C)c1Nc1nnc(-c2c[nH]c3ccccc23)o1
inactive: HCT-15 colon 97.6% | HT29 colon 104% | SNB-75 CNS 88% | SNB-19 CNS 97.5% | U251 CNS 95.6% | PC-3 prostate 76.3% | SK-MEL-5 melanoma 94.1% | UACC-62 melanoma 83.2% | LOX IMVI melanoma 83.9% | SK-MEL-28 melanoma 105% | SK-MEL-2 melanoma 99.5% | EKVX NSCLC 74.6% | SN12C renal 87.8% | UO-31 renal 65.3% | TK-10 renal 148% | ACHN renal 93.9% | CAKI-1 renal 82.7% | A498 renal 134% | CCRF-CEM leukemia 106% | MOLT-4 leukemia 91.1%

CCc1ccccc1NC(=O)N/C(N)=N/c1nc2ccccc2s1
inactive: PC-3 prostate 21.8% | UACC-62 melanoma 13.8% | SK-MEL-28 melanoma 38% | SK-MEL-2 melanoma 10.6% | EKVX NSCLC 27.6% | UO-31 renal 34.7% | TK-10 renal 19.8% | A498 renal 60.3%
active: HCT-15 colon 0.728% | HT29 colon -25% | SNB-75 CNS 3.91% | SNB-19 CNS 9.49% | U251 CNS -18.9% | SK-MEL-5 melanoma -59.1% | LOX IMVI melanoma -53.7% | SN12C renal 0.486% | ACHN renal 1.6% | CAKI-1 renal 4.86% | CCRF-CEM leukemia 4.47% | MOLT-4 leukemia 6.27%

COC(=O)CSC1=C(C)C(=O)C(OC)=C(OC)C1=O
inactive: HCT-15 colon 86.3% | HT29 colon 103% | SNB-75 CNS 66.6% | SNB-19 CNS 90.3% | U251 CNS 98.1% | PC-3 prostate 76.9% | SK-MEL-5 melanoma 86.4% | UACC-62 melanoma 70.5% | LOX IMVI melanoma 83.3% | SK-MEL-28 melanoma 104% | SK-MEL-2 melanoma 103% | EKVX NSCLC 91% | SN12C renal 96.2% | UO-31 renal 80.7% | TK-10 renal 106% | ACHN renal 96.4% | CAKI-1 renal 77.4% | A498 renal 90.4% | CCRF-CEM leukemia 25% | MOLT-4 leukemia 17.5%

COc1cc(C2CC(c3ccc(S(=O)(=O)NCCNc4nc(N(C)C)nc(N5CCOCC5)n4)cc3)=Nc3c(N)nc(N)nc3N2)cc(OC)c1OC (stereo not given)
inactive: HCT-15 colon 93.8% | HT29 colon 99.8% | SNB-75 CNS 102% | SNB-19 CNS 96.2% | U251 CNS 97.5% | PC-3 prostate 96.3% | SK-MEL-5 melanoma 91.4% | UACC-62 melanoma 93.7% | LOX IMVI melanoma 94.3% | SK-MEL-28 melanoma 100% | SK-MEL-2 melanoma 108% | EKVX NSCLC 75.4% | SN12C renal 86.5% | UO-31 renal 80.5% | TK-10 renal 107% | ACHN renal 94.6% | CAKI-1 renal 88.4% | A498 renal 79% | CCRF-CEM leukemia 99.3% | MOLT-4 leukemia 89.3%

CCCCCCCOc1ccc(S(=O)(=O)Nc2ccc(C)c(F)c2C(=O)O)cc1
inactive: HCT-15 colon 79.4% | HT29 colon 121% | SNB-75 CNS 104% | SNB-19 CNS 89.4% | U251 CNS 91.4% | PC-3 prostate 91% | SK-MEL-5 melanoma 96.7% | UACC-62 melanoma 90.6% | LOX IMVI melanoma 98.9% | SK-MEL-28 melanoma 117% | SK-MEL-2 melanoma 102% | EKVX NSCLC 95.4% | SN12C renal 94.9% | UO-31 renal 75% | TK-10 renal 96.2% | ACHN renal 101% | CAKI-1 renal 93% | A498 renal 102% | CCRF-CEM leukemia 81.6% | MOLT-4 leukemia 98.3%
